# Laboratory results published in the supplement of paper PMC8728848.
# This is one part of a sample in which the strongest signals are shown more often than they occur.
# Assays:
# Experiment in all cases: glycan array binding signal (z-score within array); higher = stronger binding
# Details in all cases: glycan notation: IUPAC condensed, linker removed
# [1] = target: Fuc(a1-2)Gal(b1-4)GlcNAc(b1-3)[Fuc(a1-2)Gal(b1-4)GlcNAc(b1-6)]GalNAc
# Outline: (§1)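 Negative Z-scores can be read as non-binding. The Z-score is calculated within each array and then averaged across arrays of one protein sequence at different concentrations or buffers and across linkers. Arrays, 3228 in all, were curated from the Consortium for Functional Glycomics database and kept only where the protein sequence was available.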
# [2] = target: Fuc(a1-2)[Gal(a1-3)]Gal(b1-3)GalNAc
# Outline: as §1
# [3] = target: Fuc(a1-2)[Gal(a1-3)]Gal(b1-3)GlcNAc(b1-3)GalNAc
# Outline: as §1
# [4] = target: Fuc(a1-2)[GalNAc(a1-3)]Gal
# Outline: as §1
# [5] = target: Fuc(a1-2)[GalNAc(a1-3)]Gal(b1-3)GlcNAc(b1-3)GalNAc
# Outline: as §1
# [6] = target: Fuc(a1-3)[Gal(b1-4)]GlcNAc(b1-2)Man(a1-3)[Fuc(a1-3)[Gal(b1-4)]GlcNAc(b1-2)Man(a1-6)]Man(b1-4)GlcNAc(b1-4)GlcNAc
# Outline: as §1
# [7] = target: Fuc(a1-3)[Gal(b1-4)]GlcNAc(b1-3)Gal(b1-3)[Fuc(a1-4)]GlcNAc
# Outline: as §1
# Gal(a1-3)GalNAc = target: Gal(a1-3)GalNAc
# Outline: as §1
# [8] = target: Gal(b1-3)GalNAc(a1-3)[Fuc(a1-2)]Gal(b1-4)GlcNAc
# Outline: as §1
# [9] = target: Gal(b1-4)GlcNAc(b1-2)Man(a1-3)[Man(a1-6)]Man(b1-4)GlcNAc(b1-4)GlcNAc
# Outline: as §1
# [10] = target: Gal(b1-4)GlcNAc(b1-3)[Gal(b1-4)GlcNAc(b1-6)]GalNAc
# Outline: as §1
# Gal3S(b1-3)GalNAc = target: Gal3S(b1-3)GalNAc
# Outline: as §1
# [11] = target: Gal3S(b1-3)[Fuc(a1-4)]GlcNAc
# Outline: as §1
# Gal6S(b1-3)GlcNAc6S = target: Gal6S(b1-3)GlcNAc6S
# Outline: as §1
# Glc(b1-4)Glc = target: Glc(b1-4)Glc
# Outline: as §1
# [12] = target: GlcNAc(a1-4)Gal(b1-4)GlcNAc
# Outline: as §1
# [13] = target: GlcNAc(a1-4)Gal(b1-4)GlcNAc(b1-3)Gal(b1-4)GlcNAc(b1-3)Gal(b1-4)GlcNAc
# Outline: as §1
# [14] = target: GlcNAc(b1-2)Gal(b1-3)GalNAc
# Outline: as §1
# [15] = target: GlcNAc(b1-2)Man(a1-3)[GlcNAc(b1-2)Man(a1-6)]Man(b1-4)GlcNAc(b1-4)GlcNAc
# Outline: as §1
# [16] = target: GlcNAc(b1-2)Man(a1-3)[GlcNAc(b1-4)][GlcNAc(b1-2)Man(a1-6)]Man(b1-4)GlcNAc(b1-4)GlcNAc
# Outline: as §1
# [17] = target: GlcNAc(b1-2)[GlcNAc(b1-4)]Man(a1-3)[GlcNAc(b1-4)][GlcNAc(b1-2)Man(a1-6)]Man(b1-4)GlcNAc(b1-4)GlcNAc
# Outline: as §1
# [18] = target: GlcNAc(b1-2)[GlcNAc(b1-6)]Man(a1-6)[GlcNAc(b1-2)Man(a1-3)][GlcNAc(b1-4)]Man(b1-4)GlcNAc(b1-4)GlcNAc
# Outline: as §1
# GlcNAc(b1-3)Gal = target: GlcNAc(b1-3)Gal
# Outline: as §1
# [19] = target: GlcNAc(b1-3)Gal(b1-3)GalNAc
# Outline: as §1
# [20] = target: GlcNAc(b1-3)[GlcNAc(b1-4)][GlcNAc(b1-6)]GlcNAc
# Outline: as §1
# [21] = target: GlcNAc(b1-3)[GlcNAc(b1-6)]GalNAc
# Outline: as §1
# [22] = target: GlcNAc(b1-4)Gal(b1-4)GlcNAc
# Outline: as §1
# Kdn(a2-3)Gal(b1-4)Glc = target: Kdn(a2-3)Gal(b1-4)Glc
# Outline: as §1
# [23] = target: Neu5Ac(a2-3)Gal(b1-3)GalNAc6S
# Outline: as §1
# [24] = target: Neu5Ac(a2-3)Gal(b1-4)GlcNAc(b1-2)Man(a1-3)[Neu5Ac(a2-6)Gal(b1-4)GlcNAc(b1-2)Man(a1-6)]Man(b1-4)GlcNAc(b1-4)GlcNAc
# Outline: as §1
# [25] = target: Neu5Ac(a2-3)Gal(b1-4)[Fuc(a1-3)]GlcNAc
# Outline: as §1
# [26] = target: Neu5Ac(a2-3)GalNAc(b1-4)GlcNAc
# Outline: as §1
# [27] = target: Neu5Ac(a2-6)Gal(b1-4)GlcNAc(b1-3)Gal(b1-4)GlcNAc(b1-3)Gal(b1-4)GlcNAc
# Outline: as §1
# [28] = target: Neu5Ac(a2-6)GlcNAc(b1-4)GlcNAc
# Outline: as §1
# [29] = target: Neu5Ac(a2-8)Neu5Ac(a2-3)Gal(b1-4)Glc
# Outline: as §1
# [30] = target: Neu5Ac(a2-8)Neu5Ac(a2-3)[GalNAc(b1-4)]Gal(b1-4)Glc
# Outline: as §1
# Neu5Gc(a2-6)GalNAc = target: Neu5Gc(a2-6)GalNAc
# Outline: as §1
binder,measurement,setting,value
XCL (Xerocomus chrysenteron) (protein) MSYSITLRVYQTNRDRGYFSIVEKTVWHFANGGTWSEANGAHTLTQGGSGTSGVLRFLSTKGERITVAVGVHNYKRWCDVVTGLKPDETALVINPQYYNNGGRDYVREKQLAEYSVTSAIGTKVEVVYTVAEGNNLEANVIFS,glycan array binding signal (z-score),[1],-0.27
same,glycan array binding signal (z-score),[2],-0.324
same,glycan array binding signal (z-score),[3],-0.303
same,glycan array binding signal (z-score),[4],-0.237
same,glycan array binding signal (z-score),[5],-0.249
same,glycan array binding signal (z-score),[6],-0.324
same,glycan array binding signal (z-score),[7],-0.31
same,glycan array binding signal (z-score),Gal(a1-3)GalNAc,-0.207
same,glycan array binding signal (z-score),[8],3.43
same,glycan array binding signal (z-score),[9],-0.272
same,glycan array binding signal (z-score),[10],-0.282
same,glycan array binding signal (z-score),Gal3S(b1-3)GalNAc,3.44
same,glycan array binding signal (z-score),[11],-0.322
same,glycan array binding signal (z-score),Gal6S(b1-3)GlcNAc6S,-0.321
same,glycan array binding signal (z-score),Glc(b1-4)Glc,-0.304
same,glycan array binding signal (z-score),[12],2.15
same,glycan array binding signal (z-score),[13],5.84
same,glycan array binding signal (z-score),[14],-0.139
same,glycan array binding signal (z-score),[15],4.71
same,glycan array binding signal (z-score),[16],5.38
same,glycan array binding signal (z-score),[17],4.92
same,glycan array binding signal (z-score),[18],3.42
same,glycan array binding signal (z-score),GlcNAc(b1-3)Gal,0.225
same,glycan array binding signal (z-score),[19],3.71
same,glycan array binding signal (z-score),[20],0.592
same,glycan array binding signal (z-score),[21],0.896
same,glycan array binding signal (z-score),[22],-0.303
same,glycan array binding signal (z-score),Kdn(a2-3)Gal(b1-4)Glc,-0.294
same,glycan array binding signal (z-score),[23],3.87
same,glycan array binding signal (z-score),[24],-0.32
same,glycan array binding signal (z-score),[25],-0.3
same,glycan array binding signal (z-score),[26],-0.279
same,glycan array binding signal (z-score),[27],-0.311
same,glycan array binding signal (z-score),[28],-0.322
same,glycan array binding signal (z-score),[29],-0.311
same,glycan array binding signal (z-score),[30],-0.316
same,glycan array binding signal (z-score),Neu5Gc(a2-6)GalNAc,0.059
